PubChem BioAssay (Tox21)
“And” between values parts separate entries of the source, which are not always exact repeats. Equal entries are not always repeated. Inconclusive results are not listed. Where a call stands in place of a potency, no number is given. The source made the active and inactive calls. Unless noted, calls follow the shape of the dose curve; as a rule, active = well fitted curve in the direction sought with a large enough effect in the repeat runs; inconclusive = weak or mixed curves; inactive = no such curve, though single readings can be large; an effect the other way counts as inactive or inconclusive.

What was measured:
[1] = biological target: Estrogen receptor beta (Homo sapiens) (UniProt Q92731); experiment: qHTS assay to identify small molecule agonists of the estrogen receptor beta (ER-beta) signaling pathway (AID 1259377; active = well fitted activation curve with a large enough effect in the signal ratio in the repeat runs, not every such curve was filed as active; the % refers to the signal ratio)
Method in brief: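 ER-beta-UAS-bla HEK293T (GripTite) cells carrying a UAS-driven beta-lactamase reporter, in medium with 2% charcoal-stripped FBS, were exposed to compounds for 16 hr at 37C; LiveBLAzer B/G FRET substrate was then added and fluorescence read after 2 hours at room temperature.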

[2] = biological target: Estrogen receptor beta (Homo sapiens) (UniProt Q92731); experiment: qHTS assay to identify small molecule antagonists of the estrogen receptor beta (ER-beta) signaling pathway (AID 1259378; active = well fitted inhibition curve with a large enough effect in the signal ratio in the repeat runs, not every such curve was filed as active; the % refers to the signal ratio; also: potency is read from the fitted curve at half-maximal effect)
Method in brief: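 ER-beta-UAS-bla HEK293T (GripTite) cells in 2% charcoal-stripped FBS medium were preincubated 6 hr at 37C, dosed with compound, then stimulated with 1 nM E2 (final) for 16 hr; beta-lactamase reporter read by B/G FRET fluorescence after 2 hr substrate loading.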

[3] = qHTS assay to identify small molecule agonists of the estrogen receptor beta (ER-beta) signaling pathway - cell viability counter screen (AID 1259380); also: nearly all actives have a fitted effect of over 30% in size; also: potency is read from the fitted curve at half-maximal effect
Method in brief: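 CellTiter-Glo read, 30 min RT, same wells as bla assay; cells ER-beta-UAS-bla HEK293T; 16 hr compound, 37C; medium 2% charcoal-stripped FBS.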

[4] = qHTS assay to identify small molecule antagonists of the estrogen receptor beta (ER-beta) signaling pathway - cell viability counter screen (AID 1259382); also: nearly all actives have a fitted effect of over 55% in size; also: potency is read from the fitted curve at half-maximal effect
Method in brief: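 In this multiplexed counter screen, cells were seeded at 2,000 per well in medium with 2% charcoal-stripped FBS and incubated 6 hr before compound and 1nM final E2 were added. Sixteen hours later, ATP-based luminescence reported viability.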

[5] = biological target: Estrogen receptor (Homo sapiens) (UniProt P03372); experiment: qHTS assay to identify small molecule agonists of the estrogen receptor alpha (ER-alpha) signaling pathway in the presence of an antagonist (AID 1259383; calls by dose curve; also: top concentration of the series differs between compounds; nearly all actives have a fitted effect of over 15% in size)
Method in brief: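 Stably transfected VM7Luc4E2 reporter cells, kept 5 days in charcoal-stripped serum, received ICI-182,780 at 10.0nM final before compound addition. Following 22hr incubation at 37C and 5% CO2, luciferase signal was read by luminescence.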

[6] = qHTS assay to identify small molecule agonists or antagonists of the thyroid stimulating hormone receptor (TSHR) signaling pathway - wild type cell line counter screen (AID 1259384; calls by dose curve)
Method in brief: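 Wild-type HEK293 cells were plated 18 h at 37 C/5% CO2, pin-dosed with compound plus Ro20-1724 medium, held 30 min at room temperature, then given cAMP-d2 and anti-cAMP-cryptate; fluorescence was read after 1 h. Fifteen concentrations, triplicate.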

[7] = biological target: Thyrotropin receptor (Homo sapiens) (UniProt P16473); experiment: qHTS assay to identify small molecule antagonists of the thyroid stimulating hormone receptor (TSHR) signaling pathway (AID 1259385; calls by dose curve; also: nearly all actives have a fitted effect of over 20% in size; also: potency is read from the fitted curve at half-maximal effect)
Method in brief: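 TSHR-HEK293 cells were plated and held 18 h at 37C/5% CO2, then given compound plus Ro20-1724 and stimulated with TSH at 1.5 ng/mL final. After 30 min at room temperature, cAMP was detected with cAMP-d2/anti-cAMP-cryptate (1 h) by fluorescence.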

[8] = qHTS assay to identify small molecule agonists of the estrogen receptor alpha (ER-alpha) signaling pathway in the presence of an antagonist - cell viability counter screen (AID 1259386);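 also: series mostly up to about 92 µM; cells exposed to compounds for 22 h at 37 °C before the viability read; nearly all actives have a fitted effect of over 30% in size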
Method in brief: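 Viability counter screen using VM7Luc4E2 (full-length ER-alpha, four ERE-luciferase). The cells were treated with compounds alongside ICI-182,780 10.0nM for 22hr, and live-cell protease fluorescence was quantified with CellTiter-Fluor.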

[9] = biological target: Progesterone receptor (Homo sapiens) (UniProt P06401); experiment: qHTS assay to identify small molecule agonists of the progesterone receptor (PR) signaling pathway (AID 1346784; calls by dose curve; also: nearly all actives have a fitted effect of over 30% in size)
Method in brief: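 PR-UAS-bla HEK 293T cells carrying a UAS-driven beta-lactamase reporter were seeded in medium with 2% charcoal-stripped FBS, preincubated 6 hr at 37C, then exposed to compounds in DMSO for 16 hr; agonism was read by LiveBLAzer B/G FRET fluorescence.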

[10] = biological target: Progesterone receptor (Homo sapiens) (UniProt P06401); experiment: qHTS assay to identify small molecule antagonists of the progesterone receptor (PR) signaling pathway (AID 1346795; active = well fitted inhibition curve with a large enough effect in the signal ratio in the repeat runs, not every such curve was filed as active; the % refers to the signal ratio; also: potency is read from the fitted curve at half-maximal effect)
Method in brief: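 PR-UAS-bla HEK293T cells carrying a UAS-driven beta-lactamase reporter were plated in medium with 2% charcoal-stripped FBS and rested 6 hr at 37C. Compounds were added with 1 nM R5020 (final) for 16 hr, then FRET substrate loaded 2 hr at room temperature.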

[11] = qHTS assay to identify small molecule antagonists of the progesterone receptor (PR) signaling pathway - cell viability counter screen (AID 1346798); also: nearly all actives have a fitted effect of over 50% in size; also: potency is read from the fitted curve at half-maximal effect
Method in brief: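 PR-UAS-bla HEK293T cells in medium with 2% charcoal-stripped FBS were treated with compounds plus R5020 for 16 hr at 37C. Cell viability was then read by CellTiter-Glo luminescence after 30 min at room temperature in the same wells.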

[12] = qHTS assay to identify small molecule antagonists of the TGF-beta/Smad signaling pathway - cell viability counter screen (AID 1346824); also: nearly all actives have a fitted effect of over 50% in size
Method in brief: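 SBE-bla HEK 293T cells were plated overnight at 37 C, then given compounds in DMSO plus TGF-beta1 (added as 0.25 ng/mL solution) for 5 hr. After the bla read, CellTiter-Glo was added to the same wells and luminescence read after 30 min at room temperature.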

[13] = qHTS assay to identify small molecule agonists of the TGF-beta/Smad signaling pathway - cell viability counter screen (AID 1346829); also: top concentration of the series differs between compounds; nearly all actives have a fitted effect of over 45% in size
Method in brief: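 Luminescence from CellTiter-Glo, read after a 30 min room-temperature incubation, gives cell viability of SBE-bla HEK 293T cells treated 5 hr with compounds at 37 C.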

[14] = qHTS assay to identify small molecule agonists of the TGF-beta/Smad signaling pathway (AID 1346859; active = well fitted activation curve with a large enough effect in the signal ratio in the repeat runs, not every such curve was filed as active; the % refers to the signal ratio; also: series mostly up to about 77 µM)
Method in brief: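 HEK 293T cells stably carrying a beta-lactamase reporter driven by the Smad binding element were seeded overnight, exposed to DMSO-dissolved compounds for 5 hr at 37 C, 5% CO2, then loaded with FRET substrate for 2 hr at room temperature.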

[15] = biological target: Thyrotropin-releasing hormone receptor (Homo sapiens) (UniProt P34981); experiment: qHTS assay to identify small molecule antagonists of the thyrotropin-releasing hormone receptor (TRHR) signaling pathway (AID 1346877; active = well fitted inhibition curve with a large enough effect in the repeat runs, not every such curve was filed as active; also: series mostly up to about 51 µM)
Method in brief: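 Following an 18 h incubation at 37 °C and a 2 h calcium dye load, TRHR-HEK293 cells were exposed to compound (5 min, room temperature) and challenged with TRH, 1 nM final.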

[16] = biological target: Thyrotropin-releasing hormone receptor (Homo sapiens) (UniProt P34981); experiment: qHTS assay to identify small molecule agonists of the thyrotropin-releasing hormone receptor (TRHR) signaling pathway (AID 1346891; calls by dose curve; also: series mostly up to about 58 µM)
Method in brief: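 TRHR-expressing HEK293 cells were plated 18 h at 37 °C/5% CO2, loaded with calcium dye 2 h at 37 °C, then given compound in DMSO; fluorescence was read kinetically for 3 min at 1 s intervals.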

[17] = Human pregnane X receptor (PXR) small molecule agonists, qHTS cell viability counter screen (AID 1346977); also: nearly all actives have a fitted effect of over 50% in size
Method in brief: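 PXR-Luc HepG2 cells in medium with 5% charcoal-stripped FBS were pre-incubated 5hr, then exposed to compounds for 24hr at 37C. Viability was read in the same wells by CellTiter-Fluor fluorescence, reagent added after 23hr with a 1hr incubation.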

[18] = qHTS assay to identify small molecule agonists of the progesterone receptor (PR) signaling pathway - cell viability counter screen (AID 1346799; calls by dose curve; also: nearly all actives have a fitted effect of over 45% in size)
Method in brief: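 PR-UAS-bla HEK293T cells, 3,000 per well in medium with 2% charcoal-stripped FBS, were preincubated 6 hr at 37C, then exposed to compounds for 16 hr; viability was read as CellTiter-Glo luminescence after 30 min at room temperature.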

[19] = qHTS assay to identify small molecule agonists of the androgen receptor (AR) signaling pathway in the presence of an antagonist - cell viability counter screen (AID 1259379);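 also: MDA-kb2 human breast cancer cells carrying an MMTV luciferase reporter; series mostly up to about 92 µM; nearly all actives have a fitted effect of over 25% in size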
Method in brief: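 Seed MDA-kb2 at 3,000 cells/well; incubate 5 hr, 37C, 0% CO2. Add nilutamide to 3.0uM final, then pin compounds at 15 concentrations. Incubate 16 hr. Add CellTiter-Fluor at 15 hr, read fluorescence after 1 hr.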

[20] = biological target: Androgen receptor (Homo sapiens) (UniProt P10275); experiment: qHTS assay to identify small molecule agonists of the androgen receptor (AR) signaling pathway in the presence of an antagonist (AID 1259381; calls by dose curve; also: nearly all actives have a fitted effect of over 15% in size)
Method in brief: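 Test compounds at 15 concentrations were incubated for 16hr with MDA-kb2 reporter cells in presence of 3.0uM nilutamide (final). Signal: ONE-Glo luciferase luminescence.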

Chain of Progesterone receptor (Homo sapiens) (P06401 whole entry, looked up): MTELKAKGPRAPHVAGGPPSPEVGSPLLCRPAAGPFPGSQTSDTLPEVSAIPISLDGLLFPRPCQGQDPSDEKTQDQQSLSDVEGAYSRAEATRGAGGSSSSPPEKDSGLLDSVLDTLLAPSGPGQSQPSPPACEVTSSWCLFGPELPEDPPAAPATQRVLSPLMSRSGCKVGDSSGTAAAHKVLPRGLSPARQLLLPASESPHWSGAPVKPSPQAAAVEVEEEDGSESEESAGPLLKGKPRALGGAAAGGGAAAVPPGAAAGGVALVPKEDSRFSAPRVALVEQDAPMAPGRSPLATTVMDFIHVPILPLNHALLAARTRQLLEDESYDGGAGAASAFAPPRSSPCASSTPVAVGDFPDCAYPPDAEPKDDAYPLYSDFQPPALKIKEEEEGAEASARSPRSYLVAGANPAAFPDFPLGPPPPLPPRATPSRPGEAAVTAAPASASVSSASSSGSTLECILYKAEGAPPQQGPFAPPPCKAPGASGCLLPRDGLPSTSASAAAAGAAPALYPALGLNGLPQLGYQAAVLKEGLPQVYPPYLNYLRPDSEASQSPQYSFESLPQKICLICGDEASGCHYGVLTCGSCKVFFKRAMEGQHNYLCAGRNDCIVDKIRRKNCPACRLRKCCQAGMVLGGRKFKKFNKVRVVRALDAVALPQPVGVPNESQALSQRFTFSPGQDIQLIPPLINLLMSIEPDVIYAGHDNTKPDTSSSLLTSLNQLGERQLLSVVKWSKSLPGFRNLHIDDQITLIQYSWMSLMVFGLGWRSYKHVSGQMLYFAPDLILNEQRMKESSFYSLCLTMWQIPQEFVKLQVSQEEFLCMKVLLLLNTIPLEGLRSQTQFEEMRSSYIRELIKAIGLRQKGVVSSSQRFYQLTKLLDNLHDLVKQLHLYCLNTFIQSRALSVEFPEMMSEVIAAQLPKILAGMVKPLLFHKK
Chain of Thyrotropin-releasing hormone receptor (Homo sapiens) (P34981 whole entry, looked up): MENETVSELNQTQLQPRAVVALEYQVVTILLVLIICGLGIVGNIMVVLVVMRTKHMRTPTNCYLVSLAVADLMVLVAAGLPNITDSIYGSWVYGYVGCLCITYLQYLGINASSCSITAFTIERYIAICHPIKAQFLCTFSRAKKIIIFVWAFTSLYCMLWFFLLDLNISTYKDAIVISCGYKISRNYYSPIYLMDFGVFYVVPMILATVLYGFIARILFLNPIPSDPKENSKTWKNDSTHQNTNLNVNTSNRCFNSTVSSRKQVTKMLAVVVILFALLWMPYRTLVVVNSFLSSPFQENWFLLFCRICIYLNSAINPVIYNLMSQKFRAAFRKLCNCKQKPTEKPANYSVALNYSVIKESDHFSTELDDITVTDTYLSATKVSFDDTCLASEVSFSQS
Chain of Estrogen receptor (Homo sapiens) (P03372 whole entry, looked up): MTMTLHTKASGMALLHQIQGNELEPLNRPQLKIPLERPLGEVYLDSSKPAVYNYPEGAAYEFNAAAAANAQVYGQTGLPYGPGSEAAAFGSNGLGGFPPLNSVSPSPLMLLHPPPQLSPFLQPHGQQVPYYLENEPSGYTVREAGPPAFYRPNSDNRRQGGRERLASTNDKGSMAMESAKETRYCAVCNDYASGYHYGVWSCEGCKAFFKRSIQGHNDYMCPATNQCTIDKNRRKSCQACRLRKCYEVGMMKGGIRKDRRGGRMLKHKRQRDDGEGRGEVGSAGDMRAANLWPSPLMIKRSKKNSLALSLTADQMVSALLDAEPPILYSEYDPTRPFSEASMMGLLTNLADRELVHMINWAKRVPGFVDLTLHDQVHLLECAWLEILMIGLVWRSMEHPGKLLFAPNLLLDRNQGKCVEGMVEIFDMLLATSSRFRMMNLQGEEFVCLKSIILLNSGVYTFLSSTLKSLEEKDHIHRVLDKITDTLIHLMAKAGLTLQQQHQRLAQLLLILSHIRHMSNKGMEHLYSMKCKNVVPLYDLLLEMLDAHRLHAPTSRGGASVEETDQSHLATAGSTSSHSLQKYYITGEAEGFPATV
Chain of Thyrotropin receptor (Homo sapiens) (P16473 whole entry, looked up): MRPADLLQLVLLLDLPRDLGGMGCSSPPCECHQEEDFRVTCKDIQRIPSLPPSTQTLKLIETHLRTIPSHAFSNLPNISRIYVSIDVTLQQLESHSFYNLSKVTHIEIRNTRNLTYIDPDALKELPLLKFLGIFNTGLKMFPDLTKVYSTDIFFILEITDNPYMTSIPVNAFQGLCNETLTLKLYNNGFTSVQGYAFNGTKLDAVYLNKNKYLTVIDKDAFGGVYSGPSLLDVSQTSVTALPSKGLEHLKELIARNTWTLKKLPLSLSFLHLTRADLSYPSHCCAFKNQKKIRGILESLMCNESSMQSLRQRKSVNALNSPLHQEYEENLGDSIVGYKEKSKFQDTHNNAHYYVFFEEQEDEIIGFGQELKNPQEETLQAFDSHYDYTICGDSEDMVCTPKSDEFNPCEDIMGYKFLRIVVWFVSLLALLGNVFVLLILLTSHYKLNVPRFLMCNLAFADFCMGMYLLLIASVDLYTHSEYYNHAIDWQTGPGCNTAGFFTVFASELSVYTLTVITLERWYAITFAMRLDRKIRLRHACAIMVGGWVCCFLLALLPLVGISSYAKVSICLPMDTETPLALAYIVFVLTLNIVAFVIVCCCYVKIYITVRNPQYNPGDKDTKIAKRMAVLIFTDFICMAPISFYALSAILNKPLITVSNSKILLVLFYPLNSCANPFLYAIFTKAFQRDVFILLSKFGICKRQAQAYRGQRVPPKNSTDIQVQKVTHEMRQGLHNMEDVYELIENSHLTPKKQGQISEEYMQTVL
Chain of Estrogen receptor beta (Homo sapiens) (Q92731 whole entry, looked up): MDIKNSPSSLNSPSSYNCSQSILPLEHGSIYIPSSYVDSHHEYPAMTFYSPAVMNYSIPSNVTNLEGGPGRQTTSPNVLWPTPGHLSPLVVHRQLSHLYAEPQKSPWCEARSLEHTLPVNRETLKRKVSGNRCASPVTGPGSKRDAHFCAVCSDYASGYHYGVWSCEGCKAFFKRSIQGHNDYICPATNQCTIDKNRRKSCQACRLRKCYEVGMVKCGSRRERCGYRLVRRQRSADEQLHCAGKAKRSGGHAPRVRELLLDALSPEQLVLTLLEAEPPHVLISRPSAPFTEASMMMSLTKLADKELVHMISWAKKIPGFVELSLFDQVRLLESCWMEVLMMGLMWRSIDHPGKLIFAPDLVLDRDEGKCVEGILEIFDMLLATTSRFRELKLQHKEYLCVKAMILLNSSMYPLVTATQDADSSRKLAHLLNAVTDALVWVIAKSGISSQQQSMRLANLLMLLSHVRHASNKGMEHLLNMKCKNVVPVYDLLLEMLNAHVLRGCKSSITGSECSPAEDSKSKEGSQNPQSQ
Chain of Androgen receptor (Homo sapiens) (P10275 whole entry, looked up): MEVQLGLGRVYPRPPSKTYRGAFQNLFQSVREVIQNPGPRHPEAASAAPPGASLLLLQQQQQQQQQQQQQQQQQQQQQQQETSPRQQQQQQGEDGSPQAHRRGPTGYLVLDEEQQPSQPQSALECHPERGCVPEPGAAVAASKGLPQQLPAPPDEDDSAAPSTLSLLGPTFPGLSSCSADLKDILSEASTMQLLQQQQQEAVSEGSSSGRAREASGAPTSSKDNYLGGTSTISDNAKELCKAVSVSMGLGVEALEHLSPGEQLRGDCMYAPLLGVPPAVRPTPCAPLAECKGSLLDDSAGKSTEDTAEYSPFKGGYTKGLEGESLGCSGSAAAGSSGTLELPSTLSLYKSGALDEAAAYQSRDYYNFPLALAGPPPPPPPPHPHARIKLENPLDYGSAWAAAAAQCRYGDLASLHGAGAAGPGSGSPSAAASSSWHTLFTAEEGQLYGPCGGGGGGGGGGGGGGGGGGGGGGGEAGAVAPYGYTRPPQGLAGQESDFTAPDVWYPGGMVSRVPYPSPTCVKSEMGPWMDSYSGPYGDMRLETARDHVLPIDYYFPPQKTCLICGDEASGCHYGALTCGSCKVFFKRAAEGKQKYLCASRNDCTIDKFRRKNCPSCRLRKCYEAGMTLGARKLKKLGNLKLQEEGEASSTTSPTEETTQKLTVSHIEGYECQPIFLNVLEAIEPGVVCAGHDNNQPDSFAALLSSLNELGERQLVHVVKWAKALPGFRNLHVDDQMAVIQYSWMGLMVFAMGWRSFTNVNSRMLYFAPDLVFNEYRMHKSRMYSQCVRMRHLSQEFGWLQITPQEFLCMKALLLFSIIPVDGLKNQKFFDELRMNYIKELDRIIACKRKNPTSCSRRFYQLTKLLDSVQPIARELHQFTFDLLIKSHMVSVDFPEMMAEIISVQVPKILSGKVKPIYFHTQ

Compound	Potency [1]	Potency [2]	Potency [3]	Potency [4]	Potency [5]	outcome [6]	Potency [7]	Potency [8]	outcome [9]	Potency [10]	Potency [11]	Potency [12]	Potency [13]	Potency [14]	Potency [15]	Potency [16]	Potency [17]	Potency [18]	Potency [19]	Potency [20]
CCc1c(C(=O)O)c(=O)cnn1-c1ccc(Cl)cc1	inactive	inactive	inactive	inactive	inactive	inactive	inactive	inactive	inactive	inactive	inactive	inactive	inactive	inactive	inactive	inactive	inactive	–	–	–
COC(=O)CC#N	inactive	inactive	inactive	inactive	inactive	inactive	inactive	inactive	–	inactive	inactive	–	inactive	inactive	inactive	inactive	inactive	inactive	–	–
C=CC(C)(CCC=C(C)C)OC(=O)/C=C/c1ccccc1 (configuration not stated)	inactive	inactive	inactive	inactive	–	inactive	–	inactive	inactive	–	inactive	inactive	inactive	inactive	inactive	inactive	inactive	inactive	inactive	–
CC(C)(C)C1=CC(=O)C=C(C(C)(C)C)C1=O	inactive	inactive	inactive	inactive	inactive	inactive	–	inactive	inactive	inactive	inactive	inactive	inactive	inactive	inactive	inactive	inactive	inactive	–	–
CSc1c(Cl)c(Cl)c(Cl)c(Cl)c1Cl	inactive	inactive	–	inactive	–	inactive	–	inactive	inactive	inactive	inactive	–	–	inactive	inactive	inactive	inactive	–	inactive	–
CCCCCCC(C)Nc1ccc(Nc2ccccc2)cc1 (configuration not stated)	inactive	48.6 µM (active)	–	–	–	–	–	–	–	48.6 µM (active)	–	inactive	inactive	inactive	inactive	inactive	–	–	inactive	–
C=CC(=C)CCC=C(C)C	inactive	inactive	inactive	inactive	–	–	–	inactive	–	–	54.5 µM (active)	inactive	inactive	inactive	–	–	inactive	–	inactive	–
CCc1ccc(O)c(C(C)(C)C)c1	inactive	inactive	–	–	inactive	inactive	inactive	inactive	inactive	–	inactive	–	inactive	inactive	inactive	inactive	inactive	–	inactive	–
O=C1OC(=O)c2cccc3cccc1c23	inactive	inactive	inactive	inactive	inactive	inactive	inactive	–	inactive	inactive	inactive	inactive	inactive	inactive	inactive	inactive	–	–	–	–
O=CC1CC1	inactive	inactive	inactive	inactive	inactive	inactive	inactive	inactive	inactive	inactive	inactive	inactive	inactive	inactive	inactive	inactive	inactive	inactive	–	inactive
CN(Cc1cc(Br)cc(Br)c1N)C1CCCCC1	inactive	inactive	–	inactive	–	inactive	29.8 µM (active)	–	inactive	–	inactive	inactive	inactive	inactive	inactive	inactive	inactive	–	inactive	–
COC(=O)[C@]1(C)CCC[C@@]2(C)[C@H]1CC=C1C=C(C(C)C)CC[C@@H]12	inactive	inactive	68.6 µM (active)	inactive	–	inactive	inactive	inactive	inactive	–	inactive	inactive	inactive	inactive	inactive	–	inactive	–	–	–
Cc1occc1SSc1ccoc1C	inactive	inactive	–	inactive	–	inactive	inactive	inactive	inactive	inactive	inactive	–	inactive	inactive	inactive	inactive	inactive	–	inactive	–
c1ccc(Nc2cccc3ccccc23)cc1	inactive	31 µM (active) and 54.5 µM (active)	54.5 µM (active)	–	–	inactive	inactive	–	–	13.9 µM (active)	inactive	–	inactive	inactive	inactive	inactive	–	–	inactive	–
CCOC(=O)N1CCC(=C2c3ccc(Cl)cc3CCc3cccnc32)CC1	inactive	15.4 µM (active)	48.6 µM (active) and 26.6 µM (active)	54.5 µM (active)	inactive	–	–	–	–	13.7 µM (active)	–	inactive	inactive	–	inactive	inactive	–	–	–	–
